About 79,000 compounds went through this panel and 15% of them were active in at least one assay; those are over-represented in the sample as a whole. Activity calls are given as the source filed them. Rule as the data show it: active = growth inhibition above about 70%; inactive = the rest.
Test: NCI Yeast Anticancer Drug Screen. Data for the cln2 rad14 strain (AID 165);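 also: 0% = growth equal to vehicle treated cultures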
Details: S. cerevisiae cln2 rad14 strain, at 50.0 µM, active compounds read high
Outline: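 Test compounds were added to cln2 rad14 yeast cultures; inhibition of growth was then determined by comparison with vehicle treatment.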

For OCc1c(-c2ccc(Cl)cc2)c(-c2ccc(Cl)cc2)c2n1CCC2, which growth inhibition is on record?
Its growth inhibition is 90.4% (active).

For CCOC(=O)c1[nH]c(Cc2[nH]c(Cc3[nH]c(C(=O)OCC)c(C)c3C(=O)OCC)c(C(=O)OCC)c2C)c(C(=O)OCC)c1C, which growth inhibition is on record?
The growth inhibition was 37.5% (inactive).

Which growth inhibition does the source give for Cc1oc2nc(N(C)C)nc(NN)c2c1C here?
Its growth inhibition is -0.75% (inactive).

For CCOC(=O)Cc1nc2ccccc2[nH]c1=O, which growth inhibition is on record?
The growth inhibition was 0.35% (inactive).

Which growth inhibition does the source give for NC(=O)Nc1ccc(Cl)cc1[N+](=O)[O-] here?
Its growth inhibition is -46.5% (inactive).

Which growth inhibition does the source give for C[C@@H]1CC[C@@]2(C)C(C(=O)O)=CCCC2[C@@]1(C)CC(=O)c1ccoc1 (stereo not given in full) here?
Its growth inhibition is -17.1% (inactive).

Which growth inhibition does the source give for CC(C)CCC(=O)O here?
The growth inhibition was -9.6% (inactive).

With CC(=O)CC(=O)NC(C)(C)C as the molecule, how does the growth inhibition read?
The growth inhibition was -13.2% (inactive).

Which growth inhibition does the source give for CCCCCCC(C)OC(C)=O (stereo not given) here?
The growth inhibition was -20% (inactive).

For O=C(Nc1ccccc1Cl)Oc1ccc(C(=O)c2ccccc2)cc1, which growth inhibition is on record?
The growth inhibition was 19.9% (inactive).

Which growth inhibition does the source give for Cc1ccc(O)c(C(C)C)c1 here?
Its growth inhibition is -16.1% (inactive).

With Cc1ccc(O)c(C(C)(C)C)c1 as the molecule, how does the growth inhibition read?
The growth inhibition was 21.3% (inactive).

With CCC(=O)OCCCC1CCCO1 (stereo not given) as the molecule, how does the growth inhibition read?
The growth inhibition was -9.8% (inactive).

Which growth inhibition does the source give for CCC1CN1C(=O)c1cc(C(=O)N2CC2CC)cc(C(=O)N2CC2CC)c1 (stereo not given) here?
Its growth inhibition is 24.3% (inactive).

Which growth inhibition does the source give for CC1=C(C(=O)NCCc2ccccc2)CC(C(=O)NCCc2ccccc2)=C(C)N1 here?
The growth inhibition was 14.5% (inactive).

For C[C@@H](O)CO, which growth inhibition is on record?
The growth inhibition was 3.75% (inactive).

For CC1(c2ccccc2)CCC(=O)NC1 (stereo not given), which growth inhibition is on record?
The growth inhibition was 8.45% (inactive).

For Cc1ccccc1N(CCC#N)C1=NN(C(=O)CC(=O)Nc2ccccc2)C(c2ccccc2)C1 (stereo not given), which growth inhibition is on record?
Its growth inhibition is 11.7% (inactive).

Which growth inhibition does the source give for OCCO here?
The growth inhibition was -31.6% (inactive).

Which growth inhibition does the source give for CCCCCCCCCCCC(=O)C1=C(O)C(O)CCC1=O (stereo not given) here?
The growth inhibition was -50% (inactive).

For O=C(O)c1nn(-c2ccc(Cl)cc2)c2c1C(=O)c1ccccc1C2=O, which growth inhibition is on record?
Its growth inhibition is 14.1% (inactive).

With COc1cc(OC)c(NC(=O)Nc2ccc([N+](=O)[O-])cc2OC)cc1Cl as the molecule, how does the growth inhibition read?
The growth inhibition was -49.1% (inactive).

Which growth inhibition does the source give for COC(=O)[C@H](Cc1c[nH]c2ccccc12)NP(=O)(OCCC#N)OCC1OC(n2cc(C)c(=O)[nH]c2=O)CC1N=[N+]=[N-] (stereo not given in full) here?
Its growth inhibition is -13.3% (inactive).

For Cc1c(C(=O)Nc2ccccc2)nnn1-c1ccnc2cc(C(F)(F)F)ccc12, which growth inhibition is on record?
The growth inhibition was -4.05% (inactive).

Which growth inhibition does the source give for CC1Oc2ccc3ccccc3c2C(C)N1C (stereo not given) here?
Its growth inhibition is -4.85% (inactive).

With CC(=O)OCC(OC(C)=O)C(OC(C)=O)c1cnn(-c2ccccc2)n1 (stereo not given) as the molecule, how does the growth inhibition read?
Its growth inhibition is 17.7% (inactive).

For O=C1CCCCCCCCC1=O, which growth inhibition is on record?
Its growth inhibition is -4.05% (inactive).

For CC(C)N(C=C(C#N)C#N)C(C)C, which growth inhibition is on record?
Its growth inhibition is -57.5% (inactive).

For COc1cc(Nc2nc3cc(C(F)(F)F)ccc3nc2-c2ccccc2)cc(OC)c1OC, which growth inhibition is on record?
Its growth inhibition is -11.8% (inactive).

With Cc1[nH]c(=O)[nH]c(=O)c1NC=O as the molecule, how does the growth inhibition read?
The growth inhibition was 14.6% (inactive).

With CCCCNc1ccc2c(c1)Cc1ccccc1-2 as the molecule, how does the growth inhibition read?
Its growth inhibition is 3.25% (inactive).

Which growth inhibition does the source give for COc1ccc(/C=C2\CCC(Cc3ccccc3)(CN(C)C)C2=O)cc1 (stereo not given) here?
Its growth inhibition is 3.7% (inactive).

For COC(=O)c1c(C=O)cccc1[N+](=O)[O-], which growth inhibition is on record?
The growth inhibition was 0.7% (inactive).

Which growth inhibition does the source give for COC(=O)c1ccc(Cl)c(Cl)c1Cl here?
The growth inhibition was -11.8% (inactive).

For N#CCc1ccc(C(C#N)C(=O)CCC(=O)C(C#N)c2ccc(CC#N)cc2)cc1 (stereo not given), which growth inhibition is on record?
The growth inhibition was 34.1% (inactive).

For COc1ccc(C[C@H](N)C(=O)NC2C(CO)OC(n3cnc4c(N(C)C)ncnc43)C2O)cc1 (stereo not given in full), which growth inhibition is on record?
The growth inhibition was -0.8% (inactive).

Which growth inhibition does the source give for CC(=O)OC/C=C(\C)CC(/C=C(C)/C=C/C1=C(C)CCCC1(C)C)S(=O)(=O)c1ccccc1 (stereo not given) here?
Its growth inhibition is 2.05% (inactive).

Which growth inhibition does the source give for O=C(N/N=C\c1cc(=O)[nH]c(=O)[nH]1)c1ccccc1 here?
Its growth inhibition is -6.75% (inactive).

Which growth inhibition does the source give for Cc1[nH]ccc2c3ccc(=O)cc3n(S(=O)(=O)O)c12 here?
The growth inhibition was 18.4% (inactive).

Which growth inhibition does the source give for CCCCNC(=O)NC/C(Br)=C/Br here?
The growth inhibition was -3.75% (inactive).

Test: NCI Yeast Anticancer Drug Screen. Data for the bub3 strain (AID 167)
Details: S. cerevisiae bub3 mutant strain, at 50.0 µM, active compounds read high
Outline: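 Whole-cell yeast assay. The mutant strain was incubated with compounds, and growth inhibition was determined by comparison with vehicle-treated cells.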

With OCc1c(-c2ccc(Cl)cc2)c(-c2ccc(Cl)cc2)c2n1CCC2 as the molecule, how does the growth inhibition read?
Its growth inhibition is -2.35% (inactive).

For CCOC(=O)c1[nH]c(Cc2[nH]c(Cc3[nH]c(C(=O)OCC)c(C)c3C(=O)OCC)c(C(=O)OCC)c2C)c(C(=O)OCC)c1C, which growth inhibition is on record?
Its growth inhibition is 24.7% (inactive).

For Cc1oc2nc(N(C)C)nc(NN)c2c1C, which growth inhibition is on record?
Its growth inhibition is 10.2% (inactive).

Which growth inhibition does the source give for CCOC(=O)Cc1nc2ccccc2[nH]c1=O here?
The growth inhibition was -6.35% (inactive).

Which growth inhibition does the source give for NC(=O)Nc1ccc(Cl)cc1[N+](=O)[O-] here?
Its growth inhibition is -6.45% (inactive).

With C[C@@H]1CC[C@@]2(C)C(C(=O)O)=CCCC2[C@@]1(C)CC(=O)c1ccoc1 (stereo not given in full) as the molecule, how does the growth inhibition read?
Its growth inhibition is -42.5% (inactive).

For CC(C)CCC(=O)O, which growth inhibition is on record?
The growth inhibition was 3.8% (inactive).

For CC(=O)CC(=O)NC(C)(C)C, which growth inhibition is on record?
Its growth inhibition is 2.85% (inactive).

For CCCCCCC(C)OC(C)=O (stereo not given), which growth inhibition is on record?
Its growth inhibition is -3.5% (inactive).

With O=C(Nc1ccccc1Cl)Oc1ccc(C(=O)c2ccccc2)cc1 as the molecule, how does the growth inhibition read?
Its growth inhibition is 16.9% (inactive).

With Cc1ccc(O)c(C(C)C)c1 as the molecule, how does the growth inhibition read?
Its growth inhibition is -40.2% (inactive).

With Cc1ccc(O)c(C(C)(C)C)c1 as the molecule, how does the growth inhibition read?
Its growth inhibition is -0.65% (inactive).

For CCC(=O)OCCCC1CCCO1 (stereo not given), which growth inhibition is on record?
Its growth inhibition is 2% (inactive).

Which growth inhibition does the source give for CCC1CN1C(=O)c1cc(C(=O)N2CC2CC)cc(C(=O)N2CC2CC)c1 (stereo not given) here?
The growth inhibition was -5.75% (inactive).

With CC1=C(C(=O)NCCc2ccccc2)CC(C(=O)NCCc2ccccc2)=C(C)N1 as the molecule, how does the growth inhibition read?
The growth inhibition was -13.2% (inactive).

With C[C@@H](O)CO as the molecule, how does the growth inhibition read?
The growth inhibition was -3.55% (inactive).

For CC1(c2ccccc2)CCC(=O)NC1 (stereo not given), which growth inhibition is on record?
Its growth inhibition is -7.25% (inactive).

Which growth inhibition does the source give for Cc1ccccc1N(CCC#N)C1=NN(C(=O)CC(=O)Nc2ccccc2)C(c2ccccc2)C1 (stereo not given) here?
Its growth inhibition is 0.85% (inactive).

Which growth inhibition does the source give for OCCO here?
The growth inhibition was -32% (inactive).

With CCCCCCCCCCCC(=O)C1=C(O)C(O)CCC1=O (stereo not given) as the molecule, how does the growth inhibition read?
Its growth inhibition is -7.4% (inactive).

For O=C(O)c1nn(-c2ccc(Cl)cc2)c2c1C(=O)c1ccccc1C2=O, which growth inhibition is on record?
The growth inhibition was 12% (inactive).

For COc1cc(OC)c(NC(=O)Nc2ccc([N+](=O)[O-])cc2OC)cc1Cl, which growth inhibition is on record?
The growth inhibition was 1.25% (inactive).

With COC(=O)[C@H](Cc1c[nH]c2ccccc12)NP(=O)(OCCC#N)OCC1OC(n2cc(C)c(=O)[nH]c2=O)CC1N=[N+]=[N-] (stereo not given in full) as the molecule, how does the growth inhibition read?
The growth inhibition was -30.8% (inactive).

For Cc1c(C(=O)Nc2ccccc2)nnn1-c1ccnc2cc(C(F)(F)F)ccc12, which growth inhibition is on record?
Its growth inhibition is -5.6% (inactive).

For CC1Oc2ccc3ccccc3c2C(C)N1C (stereo not given), which growth inhibition is on record?
The growth inhibition was 1.3% (inactive).

Which growth inhibition does the source give for CC(=O)OCC(OC(C)=O)C(OC(C)=O)c1cnn(-c2ccccc2)n1 (stereo not given) here?
Its growth inhibition is 24.6% (inactive).

With O=C1CCCCCCCCC1=O as the molecule, how does the growth inhibition read?
The growth inhibition was -12.8% (inactive).

With CC(C)N(C=C(C#N)C#N)C(C)C as the molecule, how does the growth inhibition read?
Its growth inhibition is 3.75% (inactive).

For COc1cc(Nc2nc3cc(C(F)(F)F)ccc3nc2-c2ccccc2)cc(OC)c1OC, which growth inhibition is on record?
Its growth inhibition is -10.4% (inactive).

For Cc1[nH]c(=O)[nH]c(=O)c1NC=O, which growth inhibition is on record?
The growth inhibition was -11.8% (inactive).

For CCCCNc1ccc2c(c1)Cc1ccccc1-2, which growth inhibition is on record?
The growth inhibition was -18.8% (inactive).

Which growth inhibition does the source give for COc1ccc(/C=C2\CCC(Cc3ccccc3)(CN(C)C)C2=O)cc1 (stereo not given) here?
The growth inhibition was -11.8% (inactive).

For COC(=O)c1c(C=O)cccc1[N+](=O)[O-], which growth inhibition is on record?
Its growth inhibition is -14.1% (inactive).

For COC(=O)c1ccc(Cl)c(Cl)c1Cl, which growth inhibition is on record?
Its growth inhibition is 6.1% (inactive).

Which growth inhibition does the source give for N#CCc1ccc(C(C#N)C(=O)CCC(=O)C(C#N)c2ccc(CC#N)cc2)cc1 (stereo not given) here?
The growth inhibition was -0.3% (inactive).

With COc1ccc(C[C@H](N)C(=O)NC2C(CO)OC(n3cnc4c(N(C)C)ncnc43)C2O)cc1 (stereo not given in full) as the molecule, how does the growth inhibition read?
Its growth inhibition is -26.9% (inactive).

For CC(=O)OC/C=C(\C)CC(/C=C(C)/C=C/C1=C(C)CCCC1(C)C)S(=O)(=O)c1ccccc1 (stereo not given), which growth inhibition is on record?
Its growth inhibition is 0.2% (inactive).

For O=C(N/N=C\c1cc(=O)[nH]c(=O)[nH]1)c1ccccc1, which growth inhibition is on record?
Its growth inhibition is -14.2% (inactive).

Which growth inhibition does the source give for Cc1[nH]ccc2c3ccc(=O)cc3n(S(=O)(=O)O)c12 here?
The growth inhibition was 16.8% (inactive).

Which growth inhibition does the source give for CCCCNC(=O)NC/C(Br)=C/Br here?
The growth inhibition was 1.85% (inactive).
